# An excerpt weighted towards active compounds, which were near 4.9% of everything screened.
# MPTP inh: inhibitors of mitochondrial permeability transition pore; 360,000 compounds, 1.4% hits; AID 602449; isolated mouse mitochondria, Ca2+ swelling absorbance, 30 min; inhibition, % at 10 µM;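 active = inhibition of 50% or more, scaled per plate between neutral and stimulator controls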;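 note: 0% = DMSO wells given calcium and 100% = 1 mM EGTA wells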
# dFosB activator: mouse delta FosB homodimer activation; AID 493131; 340,000 compounds, 0.99% hits; purified delta FosB, TAMRA-CDK5 oligo fluorescence polarization; percent of positive-control signal above neutral wells; activation, % at 25 µM; P13346;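 active = mean activation above about 17%, with every replicate also reaching it, limit read from the data, passing the limit was not always enough; inconclusive = only one of the two conditions met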
# Target sequence (P13346 whole entry, looked up): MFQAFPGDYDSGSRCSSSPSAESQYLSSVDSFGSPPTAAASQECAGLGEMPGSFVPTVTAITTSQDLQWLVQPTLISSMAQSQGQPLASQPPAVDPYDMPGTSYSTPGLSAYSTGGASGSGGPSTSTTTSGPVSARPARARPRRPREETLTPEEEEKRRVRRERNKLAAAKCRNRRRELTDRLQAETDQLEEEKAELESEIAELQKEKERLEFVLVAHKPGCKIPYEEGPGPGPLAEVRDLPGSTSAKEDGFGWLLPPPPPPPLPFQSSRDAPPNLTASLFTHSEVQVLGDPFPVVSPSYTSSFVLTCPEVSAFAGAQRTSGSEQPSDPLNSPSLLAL
# HSP90 refold inh: inhibitors of HSP90 luciferase refolding in rabbit reticulocyte lysate | luciferase refolding luminescence, 3 h | inhibition, % at 5.6 µM | 290,000 compounds, 0.91% hits;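 active = inhibition above the screen-wide mean plus 3 SD, computed separately per campaign, cut at about 16% in these data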;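 note: 0% = DMSO wells and 100% = 60 µM geldanamycin wells; inhibitors lower the luminescence because luciferase stays unfolded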
# HSF-1 act: increases HSF-1 driven luciferase reporter signal; NIH3T3-HGL HSF-1 luciferase reporter, MG132, 8 h; 100% = twice DMSO control signal; activation, % at 9 µM; 300,000 compounds, 1.7% hits;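 active = mean replicate activation of at least 50% with a set share of replicates each reaching 50%; inconclusive = only one of those two conditions met; inactive = mean below 50% and too few replicates reaching it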;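 note: 0% = median of the neutral control wells and 100% = twice that signal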
# Platelet DG rel: platelet dense granule release activity; AID 1663; inhibition, %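 (compounds screened at 7.5 µM in platelet-rich plasma)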; human platelet-rich plasma, SFLLRN dense granule ATP release, luminescence; 300,000 compounds, 0.22% hits;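 active = mean replicate score, as percent of positive control, at or above 50; inconclusive = mean below 50 but at least one replicate at or above 50; inactive = mean and every replicate below 50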
# HSF1 inh: HSF1 inhibition | NIH3T3-HGL HSE-luciferase, MG132-induced, luminescence 8 h; stronger effect = lower value | 300,000 compounds, 0.77% hits | activity change, negative = inhibition, % at 7.5 µM (by protocol);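 active = more than half of replicate wells show activity change below -50%, luminescence cut by over half; inconclusive = some wells, but at most half, below -50%; inactive = no replicate well below -50%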;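 note: luciferase reports HSF-1 transcriptional activity via heat shock element; 0% = median of DMSO wells and -100% = zero luminescence signal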
# Active calls of the source: *; ? = inconclusive; · = no result given.
SMILES,MPTP inh,dFosB activator,HSP90 refold inh,HSF-1 act,Platelet DG rel,HSF1 inh
CCN(CC)CCNc1nc2cc(OC)c(OC)cc2c2nc(-c3ccccc3)nn12,-1.4,151.3*,-2.5,7.4,4.3,-0.4
NC(=O)NCCC1=CCCCC1,-0.4,-2.6,0.3,-4.3,0.4,-0.7
CC(=O)OC[C@@H]1CN(Cc2ccccc2)C[C@H](n2cnc3c(NCC(C)C)ncnc32)O1,-0.2,·,·,·,·,·
CCN(C(=O)C(C)Sc1nnc(-c2ccncc2)n1C)C1CCCCC1 (stereo not drawn),-2.3,-4.1,·,·,·,·
Oc1c(C2=NCCNC(C(F)(F)F)=C2)ccc2ccccc12,-1.2,-6.1,-3.6,81.1*,11.0,61.1
Cc1cccc(NC(=O)N2CCCC2C(=O)Nc2ccccc2)c1 (stereo not drawn),5.3,-2.8,0.1,4.9,-1.3,7.5
CSCCOC(=O)C1=C(C)NC(=O)NC1c1ccc2c(c1)OCO2 (stereo not drawn),2.6,-3.2,9.5,56.2*,3.1,23.0
COc1ccc(CN2CCC[C@]3(N[C@H](c4ccc(OC)cc4)[C@@H]4C(=O)N(C)C(=O)[C@@H]43)C2=O)cc1,0.2,·,·,·,·,·
CCCNC(=O)C1(C)CCCN(Cc2ccc(C(=O)OCC)o2)C1 (stereo not drawn),-1.2,·,·,·,·,·
Cc1nc2c(ccc3nc(NC(=O)Cc4cccc5ccccc45)sc32)s1,1.3,-5.7,1.6,-67.5,-0.9,-56.2*
CC(=O)Nc1ccc(C(=O)OCC(=O)c2ccc(C)c([N+](=O)[O-])c2)cc1,3.5,1.7,-2.1,58.3*,-19.7,19.6
O=C(Nc1ccccc1N1CCCCC1)C1CCN(S(=O)(=O)c2ccccc2C(F)(F)F)CC1,-2.6,-8.2,·,-69.3,5.1,-57.9*
COc1ccccc1N(C)S(=O)(=O)c1ccc(C(=O)NC(C)c2ccccc2)cc1 (stereo not drawn),7.2,-5.0,3.5,-73.7,5.8,-67.1*
COc1cccc(/C=N/NC(=O)c2cnccn2)c1,-1.3,2.6,-3.5,-82.0,-12.0,-75.7*
CSc1ccc(CCNC(=O)c2nn(C)c3c2CS(=O)(=O)c2ccccc2-3)cc1,0.4,-2.7,-3.6,51.1*,-1.9,10.7
Cc1nc2ccccc2c(=O)n1/N=C/c1ccc(C(C)C)cc1,-0.1,-1.9,1.6,-2.9,-3.9,-0.4
O=C(NNC(=O)c1ccccc1[N+](=O)[O-])c1ccc(NC(=O)c2ccccc2)cc1,0.4,?,-1.2,6.5,-12.2,0.9
COc1ccc(-c2nc3c(s2)CN(S(C)(=O)=O)CC3)cc1OC,-1.0,4.3,0.6,-3.1,8.2,-2.4
COc1cc(/C=N\NC(=O)c2ccc(-c3ccccc3)cc2)cc(OC)c1O,-1.2,5.7,-3.6,-0.4,0.2,-7.8
Cc1ccc(-n2nc3c(=O)n(CCCC(=O)N4CCC(C(N)=O)CC4)nc(C)c3c2C)cc1,-1.1,-8.2,1.9,-59.5,-0.8,-52.2*
CN(C)/C=C/C(=O)c1ccc2noc(-c3cccc(F)c3)c2c1,0.2,-6.2,1.8,0.2,-0.8,-8.3
Cc1ccc(NC(=O)Cn2nnc(C(=O)NCc3ccccc3)c2N)cc1C,3.8,-1.5,0.2,3.3,-6.5,2.1
COc1ccc(N2CCN(C(=O)Cc3ccc(-n4c(=O)[nH]c5ccccc5c4=O)cc3)CC2)cc1,-0.5,-0.3,-2.9,-68.8,-1.3,-57.6*
Cc1cccc(CS(=O)(=O)c2nnc([C@H](Cc3ccccc3)NC(=O)OC(C)(C)C)o2)c1,1.1,3.2,9.9,-69.2,7.9,-67.5*
Nc1ccc(NC(=O)c2ccco2)c(Cl)c1,1.2,-0.6,-8.6,55.7*,-6.7,17.5
O=C(c1ccco1)N1CCN(S(=O)(=O)/C=C/c2ccccc2)CC1,0.4,-5.9,4.6,-68.5,5.6,-58.9*
CN1C=CC(=C2C(=O)c3ccccc3C2=O)C=C1,·,·,11.8,31.1,1.3,-3.3
CCC(=O)Nc1ccc(C(=O)Cn2ncc(Cl)c(Cl)c2=O)cc1,2.8,-10.1,-1.2,56.8*,-1.6,41.7
O=C(Nc1ccccc1N1CCCC1)C1CCN(C(=O)c2ccc(Cl)cc2)CC1,0.4,-9.3,·,-6.5,2.7,-4.8
